PPARg SRC-3 ag: PPARgamma agonists recruiting SRC-3 coactivator, primary screen, biochemical; Peroxisome proliferator-activated receptor gamma (Homo sapiens), P37231; biochemical PPARgamma/SRC-3 coactivator recruitment assay; activation, % at 8 µM; 200,000 compounds, 0.26% hits; AID 731, 2007; in the data active means activation above about 23%;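 further: 0% = DMSO and 100% = reference agonist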
Target sequence (P37231 whole entry, looked up): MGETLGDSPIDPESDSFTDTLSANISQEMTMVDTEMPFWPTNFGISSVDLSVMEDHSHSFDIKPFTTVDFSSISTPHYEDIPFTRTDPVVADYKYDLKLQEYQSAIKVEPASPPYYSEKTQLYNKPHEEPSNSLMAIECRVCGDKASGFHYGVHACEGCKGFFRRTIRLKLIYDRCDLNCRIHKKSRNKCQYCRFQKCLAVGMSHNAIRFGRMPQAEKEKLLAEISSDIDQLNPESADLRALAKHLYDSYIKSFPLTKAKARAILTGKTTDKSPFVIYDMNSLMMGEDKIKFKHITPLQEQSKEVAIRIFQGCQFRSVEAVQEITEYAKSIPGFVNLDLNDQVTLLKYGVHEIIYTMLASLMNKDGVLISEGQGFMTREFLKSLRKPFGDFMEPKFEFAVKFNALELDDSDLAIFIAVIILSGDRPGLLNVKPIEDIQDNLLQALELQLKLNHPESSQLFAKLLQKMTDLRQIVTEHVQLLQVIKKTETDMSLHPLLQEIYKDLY
SRC3 TRFRET art: TR-FRET detection interference compounds, artefact control for PPARgamma SRC-3 recruitment agonists, biochemical, TR-FRET ratio; TR-FRET ratio at 8 µM; 99,000 compounds, 0.39% hits; AID 1048, 2008; TR-FRET artefact counter-screen, PPARgamma/SRC-3 format; stronger effect = higher value; in the data active means TR-FRET ratio above about 2000
PPARg SRC-1 ag: PPARgamma agonists recruiting SRC-1 coactivator, primary screen, biochemical. PPARgamma-SRC-1 coactivator recruitment biochemical assay. activation, % at 8 µM. 200,000 compounds, 0.41% hits. Peroxisome proliferator-activated receptor gamma (Homo sapiens), P37231; in the data active means activation above about 19%;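 further: 0% = DMSO and 100% = reference agonist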
PPARg SRC-2 ag: agonists of PPARg-SRC-2 recruitment, primary screen, biochemical, HTS; Peroxisome proliferator-activated receptor gamma (Homo sapiens), P37231; AID 1032, 2008; 200,000 compounds, 0.34% hits; activation, % at 8 µM; PPARgamma LBD-SRC-2 recruitment;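 further: 0% = vehicle and 100% = reference agonist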
SRC2 TRFRET art: TR-FRET signal artefacts, primary screen, artefact control for PPARgamma SRC-2 agonist project, biochemical; TR-FRET artefact counter-screen; stronger effect = higher value; 200,000 compounds, 0.4% hits; TR-FRET ratio at 8 µM; in the data active means TR-FRET ratio above about 2000
SRC1 TRFRET art: TR-FRET detection interference compounds, primary screen, artefact control for PPARgamma SRC-1 recruitment agonists, biochemical, TR-FRET emission ratio; TR-FRET detection artefact counter-screen; stronger effect = higher value; TR-FRET ratio at 8 µM; 99,000 compounds, 0.34% hits; AID 1051, 2008; in the data active means TR-FRET ratio above about 2300
PPARg SRC2 ag: agonists of PPARgamma SRC-2 coactivator recruitment, confirmation, biochemical, HTS. shares compounds with PPARg SRC-3 ag. biochemical SRC-2 recruitment by PPARgamma. activation, % at 8 µM. 790 compounds, 52% hits. AID 1297, 2008;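 further: 0% = vehicle alone and 100% = reference agonist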
PPARg SRC1 ag: PPARgamma agonists recruiting SRC-1 coactivator, confirmation, biochemical; shares compounds with PPARg SRC-3 ag; PPARgamma–SRC-1 coactivator recruitment biochemical assay; activation, % at 8 µM; 790 compounds, 43% hits; AID 1300, 2008; in the data active means activation above about 20%;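 further: 0% = vehicle wells and 100% = reference agonist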
PPARg SRC3 ag: PPARgamma-driven SRC-3 coactivator recruitment agonists, confirmation, biochemical | shares compounds with PPARg SRC-3 ag | AID 1301, 2008 | activation, % at 8 µM | 790 compounds, 29% hits | biochemical PPARgamma-SRC-3 coactivator recruitment, agonist mode; in the data active means activation above about 24%;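 further: 0% = vehicle wells and 100% = reference agonist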
Numbers without * were called inactive; / = no result given. In the library only some 0.9% were active in any assay of this set; here they are far more common. Unless noted, no stated cut-off is given here; in the data, active means activation above about 22%; inactive means the rest.

SMILES	PPARg SRC-3 ag	SRC3 TRFRET art	PPARg SRC-1 ag	PPARg SRC-2 ag	SRC2 TRFRET art	SRC1 TRFRET art	PPARg SRC2 ag	PPARg SRC1 ag	PPARg SRC3 ag
Cc1cc(C)c2nc(SCC(=O)N3CC(=O)Nc4ccccc43)c(C#N)cc2c1	-1.8	/	-4.2	11.8	3300*	/	/	/	/
CCC(OC(=O)c1cc2sccc2n1C)C(=O)NCC1CCCO1 (stereo unspecified)	11.3	/	22.0*	11.1	1531	/	11.8	17.4	17.2
COc1cccc(Nc2nc(-c3sc(NC(=O)c4ccccc4)nc3C)cs2)c1	26.7*	/	13.3	15.4	1767	/	41.5*	25.7*	19.3
COCCCNc1nc(SCc2ccccc2)nc2sc3c(c12)CCC3	5.0	/	1.8	-5.7	1553	/	/	/	/
O=C(CSc1ncnc2c1oc1ccccc12)Nc1nc2ccccc2s1	39.2*	/	29.9*	11.8	1783	/	44.1*	31.4*	27.6*
CCc1ccc(-n2c(SCC(=O)Nc3cccc(S(=O)(=O)NC4=NCCCCC4)c3)nc3ccccc3c2=O)cc1	1.8	1653	-9.5	-1.1	1490	1667	/	/	/
CCOC(=O)c1sc(-c2ccc(OC)cc2)cc1NC(C)=O	14.1	2089*	17.9	22.5*	1849	2390*	43.0*	29.7*	31.5*
COc1cc(/C=C(\C#N)C(=O)Nc2cccc3ncccc23)cc(OC)c1OC	24.2*	1573	8.6	9.8	1527	1866	3.2	9.9	13.0
COC(=O)c1sc(N2C(=O)C(O)=C(C(=O)c3ccc(C)o3)C2c2ccc(F)cc2)nc1C (stereo unspecified)	19.8	/	30.5*	26.4*	2303*	/	30.0*	22.8*	19.0
CCOCCCNC(=O)/C(C#N)=C/c1ccc(Cl)c([N+](=O)[O-])c1	30.1*	1683	16.0	10.9	1826	1865	10.1	19.5	20.1
COc1ccc2c(c1)oc(=O)c1c3ccccc3[nH]c21	40.7*	3944*	47.5*	55.9*	3710*	4961*	44.2*	32.7*	26.8*
CCn1c(=O)c(=O)[nH]c2cc(C(=O)NC3CC3)ccc21	0.2	1661	2.8	1.6	1462	1982	/	/	/
COc1ccc2nc(SC)c(C#N)cc2c1	27.0*	2738*	7.5	11.4	1641	2037	75.3*	57.7*	43.0*
Cc1ccc(C)c(-n2c3nc(=O)[nH]c(=O)c-3cc3cc([N+](=O)[O-])ccc32)c1	22.6*	1545	12.9	-2.9	1510	1662	11.4	12.6	21.0
O=C(CCl)Nc1ccccc1C(=O)NCc1ccccc1	-1.7	1526	-2.3	5.5	1558	1810	/	/	/
Cc1cc2nc(-c3ccc(SCc4ccccc4C#N)nc3)[nH]c2cc1C	45.7*	/	35.6*	58.5*	2284*	/	31.6*	20.4*	19.7
Cc1cccn2cc(-c3c[nH]c4ccccc34)nc12	6.2	1746	16.4	-0.4	1734	2206	/	/	/
CC(C(=O)NCCN1CCOCC1)(c1ccccc1)c1ccccc1	-0.2	1655	7.3	-0.2	1771	1837	/	/	/
CCn1c(SCC(=O)OC2CCCCC2)nnc1-c1ccncc1	13.2	/	3.1	29.4*	2048*	/	-2.3	-2.9	-2.1
CC(=O)CSc1ncnc2c1oc1ccccc12	218.7*	/	135.2*	114.2*	5487*	/	65.3*	43.4*	43.5*
O=C(OCn1ncc(Br)c(Br)c1=O)c1ccc(F)cc1	43.7*	/	22.2*	37.3*	2296*	/	43.3*	29.3*	30.6*
O=C1CC(N2CCC(O)(c3ccc(Cl)cc3)CC2)C(=O)N1Cc1ccc(N2CCCC2=O)cc1 (stereo unspecified)	-3.4	/	4.0	7.2	1636	/	/	/	/
CC(C)CCN1CCN(Cc2ccc(Sc3nncn3C)o2)CC1CCO (stereo unspecified)	-0.9	1495	-4.2	-0.5	1445	1430	/	/	/
Cc1ncccc1C(=O)N1CCCC(CNC(=O)C2(c3ccc(Cl)cc3)CC2)C1 (stereo unspecified)	1.6	1569	5.0	-0.3	1568	1765	/	/	/
Cc1cccc(Cn2cc(SCC(=O)Nc3nccs3)c3ccccc32)c1	4.6	/	2.5	4.8	1694	/	/	/	/
SMILES	PPARg SRC-3 ag	SRC3 TRFRET art	PPARg SRC-1 ag	PPARg SRC-2 ag	SRC2 TRFRET art	SRC1 TRFRET art	PPARg SRC2 ag	PPARg SRC1 ag	PPARg SRC3 ag
CCC(C)(C(=O)NC1CCCC1)N(C)C(=O)c1ccccn1 (stereo unspecified)	4.5	1782	0.8	2.2	1532	1913	/	/	/
CCCC(=O)Nc1c2c(nc3ccccc13)N(c1ccccc1)CC2	46.1*	2855*	46.1*	61.4*	3204*	2803*	41.4*	24.7*	25.8*
O=C(Nc1nc(=O)c2ccccc2s1)c1ccc(Cl)cc1	16.1	/	20.2*	6.1	1596	/	11.4	11.4	8.3
FC(F)(F)c1ccc(Oc2ccc3cc(Br)ccc3c2)nc1	-0.9	1722	2.0	1.7	1741	2080	/	/	/
CN(C)S(=O)(=O)c1cccc(NC(=O)CCNC(=O)c2ccccc2Cl)c1	0.6	1481	1.0	3.2	1564	1809	/	/	/
Nc1ccc(-c2nc3ccc(N)cc3[nH]2)cc1	7.8	2018	31.1*	17.9	1836	2123	2.7	12.2	3.3
COC(=O)Cc1c(C)c2c(O)cc(C)cc2oc1=O	35.3*	/	20.0*	29.7*	2058*	/	27.2*	20.6*	17.6
O=C(Nc1ccccc1F)Nc1cc(S(=O)(=O)N2CCOCC2)ccc1N1CCCC1	-1.5	1572	7.2	8.8	1691	1664	/	/	/
S=C1NCCOCCOCCOCCNC(=S)N2CCOCCOCCN1CCOCCOCC2	2.4	1715	5.2	-4.2	1403	1845	/	/	/
O=C(O)C1=C(OCc2ccccc2)C(=O)NCC1	2.4	1770	3.4	7.9	1759	1814	/	/	/
Cc1ccc(C(=O)Nc2nc(C)c(C(=O)Nc3ccc4c(c3)CCC4)s2)cc1	5.0	1720	2.6	5.4	1495	1658	/	/	/
CC1CCN(C(=O)CSc2ccc(-c3ccccc3)nn2)CC1	-1.9	1418	0.1	2.4	1732	1953	/	/	/
